From PubChem BioAssay AID1508621 (National Center for Advancing Translational Sciences (NCATS), 2021)
Inconclusive results are not listed. The source made the active and inactive calls. The call rests on the fitted dose curve; in most records, active means well fitted inhibition curve with a large enough effect; inconclusive means small, poorly fitted or top-dose-only effect; inactive means no such curve, though single readings can be large or run the other way.

Assay: Confirmatory qHTS for Identification of Small Molecule Inhibitors of Huntingtin Promoter Activity; further: nearly all actives have a fitted effect of over 65% in size
Details: HEK293 HTT promoter firefly luciferase reporter, 24 h; series mostly up to 57.5 µM
Method in brief: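 Plated reporter HEK293 cells (24 h) received library compounds at up to 57.5 uM final or 50 uM PTC124, incubated 24 h at 37C; firefly luciferase luminescence was then recorded with Dual-Glo reagent.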
Potency means the concentration at half of the fitted maximal effect.

Potency, active:
COC[C@H](NC(=O)c1cnc(C)s1)C(=O)N[C@@H](COC)C(=O)N[C@@H](Cc1ccccc1)C(=O)[C@@]1(C)CO1 0.301 µM
CC(=O)c1ccc(N2CCN(c3ncnc4c3cnn4-c3cc(Cl)ccc3C)CC2)cc1 7.57 µM
CN(C)c1ccc(C(=C2C=CC(=[N+](C)C)C=C2)c2ccc(N(C)C)cc2)cc1 3.01 µM
O=C1C2=C(Nc3ccccc3SC2c2ccc(C(F)(F)F)cc2)c2ccccc21 (stereo not drawn) 19 µM

Potency, inactive:
CC(C)Oc1ccc(C(=O)N(Cc2ccco2)c2ccccn2)cc1
Cc1nc(Nc2n[nH]c3c2CN(C(=O)N[C@H](CN(C)C)c2ccccc2)C3(C)C)c2sccc2n1
CC1CCN(C(=O)CN2c3ccc(Br)cc3-c3ccccc3S2(=O)=O)CC1
CCN(CCCNC(=O)c1cc2cc3ccc(C)cc3nc2s1)c1ccccc1
